Assay results as given in PubChem BioAssay AID463173 (ICCB-Longwood Screening Facility, Harvard Medical School, 2010).
The campaign covered roughly 52,000 compounds. About 4,300 (8.3%) were called active. The entries come from a sample that favours actives as a whole. Values without a mark were called inactive. Rule as the data show it: active = survival mostly below about 52% (no sharp cut-off); inactive = mostly above about 56%.

system: DeltatarO mutant; experiment: S. aureus survival, RN4220 and DeltatarO strains – OD600, teichoic acid synthesis inhibitors, primary screen (AID 463173); settings: S. aureus RN4220 wild type/DeltatarO growth, OD600, 18 h, active compounds read low, screened at 18.75 µg/mL (by protocol)

SMILES	survival
CCOC(=O)c1c(NC(C)=O)sc2c1CCC2	77%
CC(C)C(=O)N1CCC(CN=CC2=C(O)CC(C)(C)CC2=O)CC1	52% (active)
Cc1ccc(CCNC(=O)CN(c2ccc(C(C)C)cc2)S(=O)(=O)c2c(C)nn(C)c2C)cc1	68%
CCOc1ccc(N2C(=O)CC(N3CCCCC3CC)C2=O)cc1 (configuration not stated)	53% (active)
CSCCC(NS(=O)(=O)c1ccc2c(c1)oc(=O)n2C)C(=O)N1CCN(c2cccc(Cl)c2)CC1 (configuration not stated)	72%
CC(=O)N1CCc2cc(S(=O)(=O)NC(Cc3ccccc3)C(=O)NCc3ccccc3)ccc21 (configuration not stated)	79%
COc1ccc(-c2cc(C(F)(F)F)n3nc(C(=O)O)c(Cl)c3n2)cc1OC	70%
CN(C)c1ccc(CNS(=O)(=O)c2ccc3[nH]c4c(c3c2)CCCCC4)cc1	84%
COc1ccc2c(c1)-c1nc(NC(=O)c3cc(OC)c(OC)c(OC)c3)sc1CC2	57%
Cc1ccc(Cl)cc1NC(=O)CN1C(=O)C(C)(C)c2cc(S(=O)(=O)N3CCCCC3)ccc21	6% (active)
O=C(CSc1nc2c([nH]c3ccccc32)c(=O)n1-c1ccc(F)cc1)NC1CCCCC1	83%
COc1ccc(NC(=O)c2oc3ccccc3c2NC(=O)c2cc(=O)c3cc(Cl)ccc3o2)cc1	54%
CCOC(=O)c1c(C)[nH]c(C)c1S(=O)(=O)N1CCC(C(=O)NCc2ccc(C)cc2)CC1	72%
COC(=O)C1(C(C)C)NC(c2ccccc2OC)C2C(=O)N(C)C(=O)C21 (configuration not stated)	84%
CCCSc1ncc(Cl)c(C(=O)Nc2c(C(=O)Nc3ccc(OC)cc3)oc3ccccc23)n1	68%
CC1CCN(S(=O)(=O)c2ccc3c(ccn3CC(=O)NCc3ccccc3F)c2)CC1	54%
CCOC(=O)CCc1c(C)nc2c(-c3ccccc3)c(C)[nH]n2c1=O	87%
Cc1cc(Cl)ccc1NC(=O)C1CCN(c2nnc(-n3c(C)ccc3C)s2)CC1	88%
COc1ccc(Cn2c(=O)c3ccccc3n3c(-c4ccc(C)cc4)nnc23)cc1	90%

SMILES	survival
COc1ccc(-c2nn3c(=O)cc(CN4CCN(C(=O)Nc5cc(C)ccc5C)CC4)nc3s2)cc1	99%
Cc1cccc(C)c1NC(=O)c1oc2c(c1C)-c1nn(Cc3ccccc3)cc1CC2	23% (active)
CCOC(=O)c1c(C)oc2nc(C)nc(NCc3cccc(OC)c3)c12	72%
CCc1ccc(S(=O)(=O)c2cn(C)c3cc(N4CCOCC4)c(F)cc3c2=O)cc1	90%
Cc1ccc(Nc2c(-c3ccc(N(C)C)cc3)nc3ccccn23)cc1	131%
CCNC(=O)Cc1ccc(NC(=O)N2CCCCc3ccccc32)cc1	74%
Cc1ccc(CNC(=O)C(C)n2c(=O)cc(-c3ccccc3)c3c(C)nn(C)c32)cc1 (configuration not stated)	80%
CCOC(=O)C1=C(CN2CCN(c3ccc(Cl)cc3)CC2)NC(=O)NC1c1ccc(F)cc1 (configuration not stated)	70%
CNC(=O)c1ccc2nc(CCc3ccccc3)oc2c1	80%
COc1ccccc1NC(=O)c1cc(S(=O)(=O)N(C)C2CCCCC2)ccc1F	85%
O=c1c2cnn(-c3ccc(Cl)cc3)c2ncn1Cc1ccc(Cl)cc1Cl	102%
COc1ccc(CCNC(=O)c2cc(-c3ccc(Cl)cc3)on2)cc1OC	64%
COc1cccc(NC(=O)Cn2cc(S(=O)(=O)Cc3ccccc3F)c3ccccc32)c1	78%
COc1ccc(CNC2CCCC2)cc1	79%
COc1cc(CN(C(=O)COc2ccc(C)c(C)c2)c2ccccn2)cc(OC)c1OC	71%
CC(C)c1ccc(CN(Cc2ccco2)c2cnc(S(C)(=O)=O)nc2C(=O)Nc2ccccc2)cc1	44% (active)
COc1ccc(CNC(=O)c2ccc3c(c2)N(Cc2cc(C)ccc2C)C(=O)CS3)cc1	59%
CCCCn1c(=N)n(CCCOc2ccc(F)cc2)c2ccccc21	48%
CCCOc1ccc(C(=O)Nc2cc(-c3nc4cc(C)cc(C)c4o3)ccc2C)cc1	85%

SMILES	survival
COc1ccc(CC(=O)Nc2nc3c(s2)CC(C)CC3)cc1 (configuration not stated)	75%
N#Cc1c2c(c(N3CCOCC3)[nH]c1=S)CCCC2	94%
Cc1cccc(CC(=O)NCCc2sc3nc(-c4ccc(F)cc4)nn3c2C)c1	91%
COc1cc(Cl)c(C)cc1NS(=O)(=O)c1c(C)nc2sccn2c1=O	64% (active)
CC1CCc2c(sc3nnn(CCCCOc4ccc(Cl)cc4)c(=O)c23)C1 (configuration not stated)	107%
Cc1nc(SCc2cc(=O)c3cccc(F)c3[nH]2)n[nH]1	94%
COc1ccccc1CNS(=O)(=O)c1cnc(N)nc1	89%
Cc1ccc(S(=O)(=O)NCCc2cn3ccsc3n2)cc1	64%
CCCCOc1ccccc1C(=O)Nc1onc2c1CCCC2	55%
Cc1ccc2c(c1)c(=O)c(C(=O)c1ccc3c(c1)OCO3)cn2Cc1ccc(Cl)cc1	46% (active)
Cc1ccc(CCNC(=O)CCc2cn(Cc3ccccc3C)c3ccccc23)cc1	68%
O=C(CCS(=O)(=O)c1nc(-c2cccs2)cc(C(F)(F)F)n1)Nc1cc(Br)ccc1O	15% (active)
Cc1ccc(-n2nc(C)c3nc(CCC(=O)Nc4cccc(F)c4)c(=O)n(C)c32)cc1	-5% (active)
CCC1Oc2ccc(C)cc2N(CC(=O)NCc2ccc(OC)cc2)C1=O (configuration not stated)	39% (active)
CC(=O)N1CCC(N(Cc2ccc(C)o2)C(=O)Nc2cccc(C(F)(F)F)c2)CC1	91%
Cc1ccc(Nc2cc(-c3ccccc3)nc(C)n2)cc1	24% (active)
CN(C(=S)SCC1=CCS(=O)(=O)C1)C1CCS(=O)(=O)C1 (configuration not stated)	94%
CCc1nn(CC(=O)NCCC(C)C)c(=O)c2cc3occc3n12	125%
Cc1ccccc1CS(=O)(=O)c1ncc(Cl)c(C(=O)Nc2nnc(C(C)C)s2)n1	30% (active)
